Screening data: PubChem BioAssay, National Center for Advancing Translational Sciences (NCATS)
In the library only some 1.2% were active in any assay of this set; here they are far more common.
BRCA1 expr act = activators of BRCA1 expression; MCF7-BRCA1-FFLuc reporter, luminescence, 48 h; response scale: scaled: vehicle 0%, 10 µM genistein 100%; Potency, µM (titrated, usually from 46.1 µM), usual class: activators; hit rate 1.1% among 380,000; AID 624202; also: nearly all actives have a fitted effect of over 80% in size
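Using MCF7 cells harboring a BRCA1 firefly luciferase reporter, plated 2 h before compound pinning, the screen measured luminescence after 48 h incubation. Responses were normalized to DMSO and 10 microM genistein, then fitted for concentration-effect.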
RGS12 GoLoco inh = inhibitors of human Gai1-RGS12 GoLoco interaction (red fluorophore); P63096; Gai1:RGS12 GoLoco peptide FP, rhodamine, 10 min; Potency, µM (titrated, usually from 61.6 µM), hits mostly inhibitors; hit rate 0.44% among 230,000; AID 880; active = well fitted inhibition curve with a large enough effect, not every such curve was filed as active; inactive = no such curve, though single readings can be large or run the other way; also: nearly all actives have a fitted effect of over 30% in size
Anesthetic bind = binds horse apoferritin like a general anesthetic; P02791; apoferritin/1-aminoanthracene competitive binding, fluorescence; Potency, µM (titrated, usually from 77.5 µM), most hits filed as inhibitors; hit rate 0.074% among 350,000; AID 485281; also: nearly all actives have a fitted effect of over 20% in size
Target sequence (P02791 2-175 limits assumed): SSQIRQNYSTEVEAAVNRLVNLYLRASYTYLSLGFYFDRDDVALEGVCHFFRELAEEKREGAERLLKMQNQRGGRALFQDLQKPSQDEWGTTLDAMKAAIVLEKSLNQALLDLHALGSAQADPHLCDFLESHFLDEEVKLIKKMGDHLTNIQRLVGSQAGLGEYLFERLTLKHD
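10 uM apoferritin + 50% sat. 1-AMA, PBS; cpd 10 min RT; Ex380/Em535 endpoint; normalized to free probe vs complex; 4-param Hill fit; propofol titration as pos. ctrl.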
ERG Ets-DNA blk = inhibitors of human ERG Ets domain-DNA interaction; Potency, µM (series often up to 76.9 µM), actives largely listed as inhibitors; hit rate 0.028% among 370,000; AID 624246; P11308; fluorescence polarization, His-ERG Ets domain / labelled DNA; active = well fitted inhibition curve with a large enough effect in the polarisation, with a control signal flat; inconclusive = small, poorly fitted or top-dose-only effect, or effect the other way, or a change in a side signal; inactive = no such curve, though single readings can be large or run the other way; the % refers to the polarisation;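 also: polarization taken with two DNA probes labelled with fluorescein and Texas red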
Target sequence (P11308 whole entry, looked up, the tested form may be a part): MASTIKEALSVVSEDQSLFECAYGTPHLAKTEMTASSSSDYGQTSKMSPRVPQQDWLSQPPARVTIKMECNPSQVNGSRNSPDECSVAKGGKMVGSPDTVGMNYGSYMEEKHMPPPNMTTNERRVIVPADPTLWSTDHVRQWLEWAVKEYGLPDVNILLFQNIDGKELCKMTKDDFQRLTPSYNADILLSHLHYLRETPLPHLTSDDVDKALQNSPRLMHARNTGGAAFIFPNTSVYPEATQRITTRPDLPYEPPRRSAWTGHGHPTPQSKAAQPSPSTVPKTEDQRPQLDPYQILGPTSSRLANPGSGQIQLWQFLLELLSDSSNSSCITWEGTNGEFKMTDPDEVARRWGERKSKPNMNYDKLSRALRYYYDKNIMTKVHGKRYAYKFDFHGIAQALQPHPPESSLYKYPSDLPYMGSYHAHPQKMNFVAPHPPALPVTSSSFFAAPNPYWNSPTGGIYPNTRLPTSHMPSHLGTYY
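His-tagged ERG Ets domain (1 uM in the protein solution; 300mM KCl, 50mM Tris-HCl, 1mM EDTA, 1mM DTT, pH 7.5) received compound, then a probe mix of 5 nM fluorescein-DNA and 100nM Texas-615-DNA. Fluorescence polarization was read for both dyes.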
A number is an active result; [ ] = dose if it differs, or a comment. Unless noted, calls follow the shape of the dose curve; as a rule, active = well fitted curve in the direction sought with a large enough effect; inconclusive = small, poorly fitted or top-dose-only effect, or another doubt; inactive = no such curve, though single readings can be large; an effect the other way counts as inactive or inconclusive.

For CC(=O)C(C)Oc1ccc2c3c(c(=O)oc2c1)CCCC3 (stereo not given) the results were BRCA1 expr act 11.2µM, RGS12 GoLoco inh inactive, Anesthetic bind inactive and ERG Ets-DNA blk inactive.
Screening CCn1cc([N+](=O)[O-])c(C(=O)NCc2ccc3c(c2)OCO3)n1 returned BRCA1 expr act inactive, Anesthetic bind inactive and ERG Ets-DNA blk inactive.
Cc1cc([N+](=O)[O-])ccc1NC(=O)/C=C/c1cccs1 was read as BRCA1 expr act 5.6µM, RGS12 GoLoco inh inactive and Anesthetic bind inactive.
Screening CC[C@H](NC(=O)[C@H](CCCN=C(N)N)NC(=O)[C@H](Cc1c[nH]c2ccccc12)NC(=O)[C@@H](N)CS)C(=O)N[C@@H](CCCN=C(N)N)C(=O)N[C@@H](Cc1ccc(O)cc1)C(N)=O returned Anesthetic bind inactive.
For CCCCOc1ccc(C(=O)Nc2cccc(C)n2)cc1 the results were BRCA1 expr act 2.8µM, RGS12 GoLoco inh inactive, Anesthetic bind inconclusive and ERG Ets-DNA blk inactive.
`O=c1c(-c2ccc(O)cc2)coc2cc(O[C@@H]3O[C@H](CO)[C@H](O)[C@H](O)[C@H]3O)ccc12` gave Anesthetic bind inactive.
CCCCc1ccc(NC(=O)Nc2cnccn2)cc1 was read as BRCA1 expr act inactive, Anesthetic bind inconclusive and ERG Ets-DNA blk inactive.
`O=S(=O)(Nc1cccc2cccnc12)c1ccc(Br)cc1` gave Anesthetic bind inactive.
For O=C(c1ccco1)N1CCn2c1nc1ccccc12 the results were BRCA1 expr act 7.08µM, RGS12 GoLoco inh inactive, Anesthetic bind inactive and ERG Ets-DNA blk inactive.
O=C(c1ccccc1)c1cc2cc(Cl)ccc2[nH]1 was read as BRCA1 expr act 10µM, Anesthetic bind inactive and ERG Ets-DNA blk inactive.
For CC(C)(C)C(=O)N1CCN(c2nc3ccccc3s2)CC1 the results were BRCA1 expr act 3.16µM, Anesthetic bind inactive and ERG Ets-DNA blk inactive.
Screening COC(=O)C#CC(=O)OC returned Anesthetic bind inactive.
`O=C(NCCc1ccc(F)cc1)c1cccs1` gave BRCA1 expr act 11.2µM, RGS12 GoLoco inh inactive, Anesthetic bind inactive and ERG Ets-DNA blk inactive.
`CC1=NNC(=S)NCCCN2CCN(CCCNC(=S)NN=C(C)C=NNC(=S)NCCCN3CCN(CCCNC(=S)NN=C1)CC3)CC2` gave RGS12 GoLoco inh inactive[14.2 µM].
Screening COc1ccc(C=C2c3ccccc3C(=O)c3ccccc32)cc1O returned Anesthetic bind inactive.
For O=S(=O)(c1ccc(Cl)cc1)N1CCN(c2nc(-c3ccc(F)cc3)nc3cc(Cl)ccc23)CC1 the results were BRCA1 expr act inactive.
For Cc1ccc(C(=O)Cn2nnc3ccccc32)cc1 the results were BRCA1 expr act 4.47µM, RGS12 GoLoco inh inactive, Anesthetic bind inactive and ERG Ets-DNA blk inactive.
`CCOC(=O)C1CCN(C(=O)Cn2c(-c3cccs3)cc3cc(Cl)ccc32)CC1` gave Anesthetic bind inactive and ERG Ets-DNA blk inactive.
For COC(=O)c1c(-c2cccs2)csc1NC(=O)c1cc(OC)cc(OC)c1 the results were Anesthetic bind inactive and ERG Ets-DNA blk inactive.
Screening C/C(=N\NC(=O)c1c(Cl)cnn1C)c1cccc(NC(=O)c2ccc(C)cc2)c1 returned BRCA1 expr act 6.3µM, Anesthetic bind inactive and ERG Ets-DNA blk inactive.
`COc1cccc([C@@H]2Oc3ccc(OC)cc3/C(=N/O[C@@H](C)CN3CCCCc4nc(C)c(C)cc43)[C@@H]2O)c1` gave Anesthetic bind inactive[15.3 µM].
For O=C(Nc1ccc(OC(F)F)cc1)c1nc(SCc2ccccc2F)ncc1Cl the results were BRCA1 expr act inactive.
Screening C#Cc1cccc(Nc2ncnc3cc(OC)c(OC)cc23)c1 returned RGS12 GoLoco inh inactive and Anesthetic bind inactive.
For Nc1nc2c(C(=O)N3CCOCC3)nnn2c2ccccc12 the results were BRCA1 expr act 2.82µM, RGS12 GoLoco inh inactive, Anesthetic bind inactive and ERG Ets-DNA blk inactive.
Screening O=Cc1cccn1Cc1ccc(Cl)cc1Cl returned BRCA1 expr act inactive, RGS12 GoLoco inh inactive, Anesthetic bind 14µM and ERG Ets-DNA blk inactive.
Screening CN(C)c1ccc(/C=C/c2ncnc3ccccc23)cc1 returned BRCA1 expr act inactive.
For COCCCNC(=O)/C=C/c1cccc(Cl)c1 the results were BRCA1 expr act inactive, RGS12 GoLoco inh inactive, Anesthetic bind inactive and ERG Ets-DNA blk inactive.
Screening CCOC(=O)c1c(C)[nH]c(C=Nc2ccc(OC)cc2)c1O returned BRCA1 expr act 6.31µM, RGS12 GoLoco inh inactive, Anesthetic bind inactive and ERG Ets-DNA blk inactive.
Screening Nc1nc2ccccc2cc1-c1cccs1 returned BRCA1 expr act 3.16µM, Anesthetic bind inactive and ERG Ets-DNA blk inactive.
Screening O=C(NCCc1ccccc1)C(=O)NCC1CCCO1 (stereo not given) returned BRCA1 expr act 12.6µM, RGS12 GoLoco inh inactive and Anesthetic bind inactive.
For CN(C)CCCOc1ccc(C(C)(C)c2ccccc2)cc1 the results were BRCA1 expr act inactive, RGS12 GoLoco inh inactive, Anesthetic bind 15.8µM and ERG Ets-DNA blk inactive.
C[C@@]12C=CC(=O)C=C1CC[C@H]1[C@H]3CC[C@](O)(C(=O)CO)[C@]3(C)CC(=O)[C@@H]12 was read as RGS12 GoLoco inh inactive and Anesthetic bind inactive.
CCOc1ccc(NC(=O)CSc2nnc3c(n2)[nH]c2ccc(S(=O)(=O)N4CCCCC4)cc23)cc1 was read as BRCA1 expr act inactive.
For Clc1ccc(-n2nnc(-c3cccnc3Cl)n2)cc1Cl the results were BRCA1 expr act 4µM, RGS12 GoLoco inh inactive, Anesthetic bind inactive and ERG Ets-DNA blk inactive.
Nc1ccc2nc(-c3ccc(N)c(Cl)c3)[nH]c2c1 was read as BRCA1 expr act 4.5µM, RGS12 GoLoco inh inactive, Anesthetic bind inactive and ERG Ets-DNA blk inconclusive.
Screening O=C(c1cc2ccccc2o1)N1CCCCCC1 returned BRCA1 expr act 8.91µM, RGS12 GoLoco inh inactive, Anesthetic bind inactive and ERG Ets-DNA blk inactive.
COc1ccc(C(=O)Nc2cccc(-c3cnc4ccccc4n3)c2)cc1 was read as BRCA1 expr act 4µM, RGS12 GoLoco inh inactive, Anesthetic bind inactive and ERG Ets-DNA blk inactive.
O=C(NC(=S)Nc1ncc(Br)cc1Br)c1cncc(Br)c1 was read as BRCA1 expr act inactive, RGS12 GoLoco inh inactive, Anesthetic bind inactive and ERG Ets-DNA blk inactive.
Screening O=C(CNC(=O)C1CCCCC1)OCC(=O)c1ccccc1 returned BRCA1 expr act inactive.
